Laboratory results as given in PubChem BioAssay (Tox21).
Calls of active or inactive are those of the source. Unless noted, the call rests on the fitted dose curve; in most records, active means well fitted curve in the direction sought with a large enough effect in the repeat runs; inconclusive means weak or mixed curves; inactive means no such curve, though single readings can be large; an effect the other way counts as inactive or inconclusive.

Assays:
[1] = qHTS assay for identifying genotoxic compounds that show differential cytotoxicity against isogenic chicken DT40 cell lines with known DNA damage response pathways - wild type cell line (AID 743012); further: nearly all actives have a fitted effect of over 60% in size; further: potency means the concentration at half of the fitted maximal effect
In short: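 Using parental DT40 (300 cells/well), compounds delivered in DMSO incubate 40 h at 37 C/5% CO2. CellTiter-Glo reagent then stands 30 min at room temperature, and luminescence gives cell viability.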

[2] = qHTS assay for identifying genotoxic compounds that show differential cytotoxicity against isogenic chicken DT40 cell lines with known DNA damage response pathways - Rev3 mutant cell line (AID 743014); further: nearly all actives have a fitted effect of over 55% in size; further: potency means the concentration at half of the fitted maximal effect
[3] = qHTS assay for identifying genotoxic compounds that show differential cytotoxicity against isogenic chicken DT40 cell lines with known DNA damage response pathways - Rad54/Ku70 mutant cell line (AID 743015); further: nearly all actives have a fitted effect of over 60% in size; further: potency means the concentration at half of the fitted maximal effect
[4] = target: Androgen receptor (Homo sapiens) (UniProt P10275); assay: qHTS assay to identify small molecule agonists of the androgen receptor (AR) signaling pathway (AID 743036; active means well fitted activation curve with a large enough effect in the signal ratio in the repeat runs, with a control signal flat, not every such curve was filed as active; inconclusive means weak or mixed curves, or effect the other way; inactive means no such curve, though single readings can be large or run the other way; the % refers to the signal ratio)
Androgen receptor (Homo sapiens), sequence (P10275 whole entry, looked up): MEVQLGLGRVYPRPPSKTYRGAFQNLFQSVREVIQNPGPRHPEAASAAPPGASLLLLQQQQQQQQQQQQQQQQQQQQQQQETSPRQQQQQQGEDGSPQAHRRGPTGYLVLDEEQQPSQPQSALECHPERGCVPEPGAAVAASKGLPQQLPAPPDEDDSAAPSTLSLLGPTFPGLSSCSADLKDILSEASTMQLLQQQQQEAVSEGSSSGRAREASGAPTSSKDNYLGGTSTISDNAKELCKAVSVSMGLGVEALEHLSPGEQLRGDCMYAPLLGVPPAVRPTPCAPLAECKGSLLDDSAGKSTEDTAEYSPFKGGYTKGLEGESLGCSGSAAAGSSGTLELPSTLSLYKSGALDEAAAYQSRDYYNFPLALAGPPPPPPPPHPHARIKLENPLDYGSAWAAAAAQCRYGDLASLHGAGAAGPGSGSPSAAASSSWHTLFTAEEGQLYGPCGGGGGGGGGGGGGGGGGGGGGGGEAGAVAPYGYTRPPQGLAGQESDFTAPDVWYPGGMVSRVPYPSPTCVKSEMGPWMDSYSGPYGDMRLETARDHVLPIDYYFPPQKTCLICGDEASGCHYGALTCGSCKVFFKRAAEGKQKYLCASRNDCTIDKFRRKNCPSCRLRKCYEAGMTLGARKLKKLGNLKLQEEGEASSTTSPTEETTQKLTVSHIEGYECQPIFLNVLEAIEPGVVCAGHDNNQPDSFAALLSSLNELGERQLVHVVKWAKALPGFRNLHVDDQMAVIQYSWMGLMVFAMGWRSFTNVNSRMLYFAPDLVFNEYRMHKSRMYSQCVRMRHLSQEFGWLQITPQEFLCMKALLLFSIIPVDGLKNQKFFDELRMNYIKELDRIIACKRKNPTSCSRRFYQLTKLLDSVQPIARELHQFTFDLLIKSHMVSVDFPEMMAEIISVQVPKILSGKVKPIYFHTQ
In short: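 Cell-based FRET reporter assay: HEK293 line with a UAS-beta-lactamase construct, compounds added in DMSO, 16 h exposure at 37C, then 2 h substrate step at room temperature and fluorescence intensity read.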

[5] = target: Androgen receptor (Homo sapiens) (UniProt P10275); assay: qHTS assay to identify small molecule agonists of the androgen receptor (AR) signaling pathway using the MDA cell line (AID 743040; further: nearly all actives have a fitted effect of over 20% in size)
In short: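 Cells plated, 5 h at 37C/0% CO2; compound or DMSO pinned; 16 h at 37C; ONE-Glo added; luminescence measured after 30 min at room temperature. Reporter line: MDA-kb2 with MMTV-luciferase responsive to AR and GR.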

[6] = qHTS assay to identify small molecule antagonists of the androgen receptor (AR) signaling pathway using the MDA cell line - cell viability counter screen (AID 743041; further: nearly all actives have a fitted effect of over 45% in size)
In short: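 Cells were plated at 3,000 per well and left 5 h. Compounds in DMSO were then pinned in, followed by R1881. After 16 h at 37C, CellTiter-Fluor fluorescence gave viability.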

[7] = qHTS assay to identify small molecule antagonists of the thyroid receptor (TR) signaling pathway - cell viability counter screen (AID 743064); further: nearly all actives have a fitted effect of over 50% in size; further: potency means the concentration at half of the fitted maximal effect
In short: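 In rat pituitary GH3.TRE-Luc reporter cells co-exposed to compound and 1 nM T3 for 23.5 h, cytotoxicity was assessed with CellTiter-Fluor in the same wells, read by fluorescence.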

[8] = qHTS assay to identify small molecule antagonists of the thyroid receptor (TR) signaling pathway (AID 743065); further: nearly all actives have a fitted effect of over 55% in size; further: potency means the concentration at half of the fitted maximal effect
In short: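 Antagonism measured as loss of luciferase signal in GH3 cells stably carrying a TRE-luciferase reporter, co-treated with compound and T3 (1 nM final) for 23.5 h at 37 C. Viability was read in the same well by CellTiter-Fluor.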

[9] = system: thyroid hormone receptor (rat, GH3 cells); assay: qHTS assay to identify small molecule agonists of the thyroid receptor (TR) signaling pathway (AID 743066; calls by dose curve)
[10] = target: Estrogen receptor (Homo sapiens) (UniProt P03372); assay: qHTS assay to identify small molecule agonists of the estrogen receptor alpha (ER-alpha) signaling pathway (AID 743075; calls by dose curve;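 further: HEK293 GripTite cells with ER-alpha and UAS-driven beta-lactamase reporter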; further: potency means the concentration at half of the fitted maximal effect)
Estrogen receptor (Homo sapiens), sequence (P03372 whole entry, looked up): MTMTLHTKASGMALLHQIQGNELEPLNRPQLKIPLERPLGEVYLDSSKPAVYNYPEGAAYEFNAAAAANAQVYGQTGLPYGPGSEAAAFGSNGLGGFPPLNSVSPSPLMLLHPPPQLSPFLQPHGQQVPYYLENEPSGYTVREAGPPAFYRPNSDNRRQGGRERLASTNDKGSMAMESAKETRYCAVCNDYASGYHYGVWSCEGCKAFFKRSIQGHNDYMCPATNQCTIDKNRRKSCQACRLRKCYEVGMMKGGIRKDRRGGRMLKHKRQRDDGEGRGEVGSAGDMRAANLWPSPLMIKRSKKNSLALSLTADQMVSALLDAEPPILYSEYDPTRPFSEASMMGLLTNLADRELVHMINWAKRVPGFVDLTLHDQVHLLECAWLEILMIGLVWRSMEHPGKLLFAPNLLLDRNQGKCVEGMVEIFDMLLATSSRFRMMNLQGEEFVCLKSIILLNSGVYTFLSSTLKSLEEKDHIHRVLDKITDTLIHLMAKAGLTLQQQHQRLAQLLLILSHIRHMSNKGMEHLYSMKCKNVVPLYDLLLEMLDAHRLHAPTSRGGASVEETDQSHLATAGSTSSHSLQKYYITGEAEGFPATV

[11] = target: Estrogen receptor (Homo sapiens) (UniProt P03372); assay: qHTS assay to identify small molecule agonists of the estrogen receptor alpha (ER-alpha) signaling pathway using the BG1 cell line (AID 743079); conditions: BG1Luc4E2 cells, ERE-luciferase agonist, 22 h; activation: at 70.3 µM (top of the series); further: nearly all actives have a fitted effect of over 20% in size; further: potency means the concentration at half of the fitted maximal effect
[12] = qHTS assay to identify small molecule antagonists of the androgen receptor (AR) signaling pathway - cell viability counter screen (AID 743033; further: nearly all actives have a fitted effect of over 45% in size)
[13] = target: Estrogen receptor (Homo sapiens) (UniProt P03372); assay: qHTS assay to identify small molecule antagonists of the estrogen receptor alpha (ER-alpha) signaling pathway (AID 743069; active means well fitted curve in the direction sought with a large enough effect in the signal ratio in the repeat runs, not every such curve was filed as active; inconclusive means weak or mixed curves, or effect the other way; inactive means no such curve, though single readings can be large or run the other way; the % refers to the signal ratio; further: potency means the concentration at half of the fitted maximal effect)
In short: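 ER-alpha-UAS-bla GripTite HEK293 line; 2% charcoal-stripped FBS overnight; plated, 4 hr 37C/5% CO2; cpd in DMSO + 17beta-estradiol, 18 hr 37C; LiveBLAzer B/G FRET substrate 2 hr RT; fluorescence intensity.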

[14] = qHTS assay to identify small molecule antagonists of the estrogen receptor alpha (ER-alpha) signaling pathway - cell viability counter screen (AID 743074; calls by dose curve;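 further: HEK293 cells carrying ER-alpha-UAS-bla reporter stimulated with 17beta-estradiol; nearly all actives have a fitted effect of over 45% in size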; further: potency means the concentration at half of the fitted maximal effect)
[15] = qHTS assay to identify small molecule antagonists of the estrogen receptor alpha (ER-alpha) signaling pathway using the BG1 cell line (AID 743080; calls by dose curve;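 further: BG1 cells stimulated with 17beta-estradiol alongside compound; nearly all actives have a fitted effect of over 25% in size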; further: potency means the concentration at half of the fitted maximal effect)
In short: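 Luminescence from a 4×ERE-luciferase reporter in BG1-Luc-4E2 cells served as read-out. Cells, pre-cultured 5 days in stripped-serum phenol-red-free medium, were exposed to compound with 17beta-estradiol co-stimulation for 21.5 h at 37 C.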

[16] = qHTS assay to identify small molecule antagonists of the estrogen receptor alpha (ER-alpha) signaling pathway using the BG1 cell line - cell viability counter screen (AID 743081);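 further: compound given together with 17beta-estradiol as the ER stimulus; nearly all actives have a fitted effect of over 45% in size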; further: potency means the concentration at half of the fitted maximal effect
Aromatase (Homo sapiens) = Aromatase (Homo sapiens) (UniProt P11511); assay: qHTS assay to identify aromatase inhibitors (AID 743083); further: nearly all actives have a fitted effect of over 55% in size; further: potency means the concentration at half of the fitted maximal effect
Aromatase (Homo sapiens), sequence (P11511 whole entry, looked up): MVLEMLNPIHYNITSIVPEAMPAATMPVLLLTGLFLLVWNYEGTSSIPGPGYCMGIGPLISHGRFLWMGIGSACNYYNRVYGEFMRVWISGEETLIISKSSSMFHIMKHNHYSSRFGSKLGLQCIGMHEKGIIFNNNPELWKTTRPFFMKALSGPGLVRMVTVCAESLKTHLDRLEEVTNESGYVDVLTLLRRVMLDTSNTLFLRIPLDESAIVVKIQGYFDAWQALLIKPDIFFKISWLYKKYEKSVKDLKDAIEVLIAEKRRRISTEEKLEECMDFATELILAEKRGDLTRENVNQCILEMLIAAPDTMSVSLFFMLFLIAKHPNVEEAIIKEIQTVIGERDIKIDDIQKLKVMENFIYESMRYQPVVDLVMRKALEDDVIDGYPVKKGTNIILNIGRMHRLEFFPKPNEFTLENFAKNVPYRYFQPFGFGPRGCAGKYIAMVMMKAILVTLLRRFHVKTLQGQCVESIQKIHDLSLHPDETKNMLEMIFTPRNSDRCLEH

[17] = target: Androgen receptor (Homo sapiens) (UniProt P10275); assay: qHTS assay to identify small molecule antagonists of the androgen receptor (AR) signaling pathway using the MDA cell line (AID 743042; further: nearly all actives have a fitted effect of over 55% in size; further: potency means the concentration at half of the fitted maximal effect)
In short: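 Antagonist mode: compounds plus R1881 agonist added to MDA-kb2 AR-luc cells, incubated 16 h at 37C. Luciferase reporter luminescence quantified, with multiplexed CellTiter-Fluor readout for cell viability.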

Measured: Potency

C=C1C(=C/C=C2\CCC[C@]3(C)[C@@H]([C@H](C)/C=C/[C@H](C)C(C)C)CC[C@@H]23)C[C@@H](O)C[C@@H]1O
inactive: [4] | [5] | [6] | [9] | [10] | [11]
active: [1] 13.3 µM | [2] 21.1 µM | [3] 16.8 µM | [7] 29.8 µM | [8] 29.8 µM

CC(C)Cc1ccc([C@@H](C)C(=O)NS(C)(=O)=O)cc1
inactive: [12] | [6] | [8] | [9] | [13] | [14] | [10] | [11] | [15] | [16] | Aromatase (Homo sapiens)

CC[C@@]1(O)C(=O)OCc2c1cc1n(c2=O)Cc2cc3c([N+](=O)[O-])cccc3nc2-1
inactive: [12] | [9] | [14] | [10]
active: [1] 0.119 µM | [2] 0.0944 µM | [3] 0.0841 µM | [7] 2.37 µM | [8] 0.473 µM | [13] 4.77 µM [inconclusive] | [15] 0.266 µM | Aromatase (Homo sapiens) 0.596 µM

O=[N+]([O-])c1c(Cl)cccc1-c1c[nH]cc1Cl
active: [2] 23.7 µM | [3] 26.6 µM | [7] 29.8 µM | [8] 26.6 µM | [10] 4.77 µM [inconclusive]
inactive: [12] | [6]

C=CCNC1=C2C[C@@H](C)C[C@H](OC)[C@H](O)[C@@H](C)/C=C(\C)[C@H](OC(N)=O)[C@@H](OC)/C=C\C=C(/C)C(=O)NC(=CC1=O)C2=O
active: [1] 0.335 µM | [2] 0.473 µM | [3] 0.376 µM | [8] 0.335 µM | [15] 0.237 µM
inactive: [9] | [14] | [10] | Aromatase (Homo sapiens)

CC(C)[C@@H](N)C(=O)O
inactive: [1] | [3] | [12] | [6] | [7] | [8] | [9] | [13] | [14] | [10] | [11] | [15] | [16] | Aromatase (Homo sapiens)

CC(CN(C)C)CN1c2ccccc2Sc2ccc(C(F)(F)F)cc21 (stereo not drawn)
inactive: [12] | [6] | [14] | [16]
active: [1] 5.96 µM | [2] 7.5 µM | [3] 9.44 µM | [7] 8.41 µM | [8] 13.3 µM

CC(C)N=c1cc2n(-c3ccc(Cl)cc3)c3ccccc3nc-2cc1Nc1ccc(Cl)cc1
inactive: [12] | [13] | [14] | [10] | [11] | Aromatase (Homo sapiens)
active: [2] 11.4 µM | [7] 7.17 µM | [8] 6.39 µM | [16] 11.4 µM

CC1=C(/C=C/C(C)=C/C=C/C(C)=C/C=C/C=C(C)/C=C/C=C(C)/C=C/C2=C(C)C[C@@H](O)CC2(C)C)C(C)(C)C[C@H](O)C1
active: [2] 13.3 µM | [17] 29.8 µM | [7] 29.8 µM
inactive: [5] | [6] | [14] | [16]

CN(C)C(=O)CCSC(SCCC(=O)O)c1cccc(/C=C/c2ccc3ccc(Cl)cc3n2)c1 (stereo not drawn)
active: [7] 29.8 µM | [8] 26.6 µM | [13] 7.56 µM [inconclusive] | [11] 2.37 µM
inactive: [12] | [5] | [17] | [14] | [10] | [16] | Aromatase (Homo sapiens)

NC(=O)C[C@@H](N)C(=O)O
inactive: [1] | [2] | [3] | [12] | [6] | [7] | [9] | [14] | Aromatase (Homo sapiens)

CC(C)N1CCN(c2ccc(OC[C@H]3CO[C@](Cn4cncn4)(c4ccc(Cl)cc4Cl)O3)cc2)CC1
inactive: [13] | [10] | [11]
active: [1] 4.52 µM | [2] 5.07 µM | [3] 6.39 µM | [7] 6.39 µM | [8] 4.52 µM

Nc1ncnc2c1ncn2[C@@H]1O[C@H](COP(=O)(O)OP(=O)(O)OP(=O)(O)O)[C@@H](O)[C@H]1O
active: [14] 6.01 µM
inactive: [1] | [2] | [3] | [12] | [6] | [10] | [11] | [16] | Aromatase (Homo sapiens)
